Test results reported in the supplement of paper PMC6555819.

What was measured:
Assay in all cases: PBM binding z-score (relative to random genomic background probes); higher = stronger binding; sequences stand for … in GC…GCGATTGACAGCGTAGAATGAAGG
[1] = system: FXR:RXRa (NR concentration 270 nM, RXRa partner concentration 90 nM)
Procedure, shortened: (§1)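 Each nuclear receptor dimer, without ligand, was incubated for 1 h on custom Agilent 4×180K protein-binding microarrays. Binding was detected with antibodies against each partner (one per run), and scanned fluorescence was regression-normalized. The binding z-scores are referenced to random human genomic background probes.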

[2] = system: LXRa:RXRa (NR concentration 270 nM, RXRa partner concentration 90 nM)
Procedure, shortened: as §1

[3] = system: LXRa homodimer (NR concentration 270 nM)
Procedure, shortened: as §1

[4] = system: LXRb:RXRa (NR concentration 270 nM, RXRa partner concentration 90 nM)
Procedure, shortened: as §1

[5] = system: LXRb homodimer (NR concentration 270 nM)
Procedure, shortened: as §1

[6] = system: PPARa:RXRa (NR concentration 270 nM, RXRa partner concentration 90 nM)
Procedure, shortened: as §1

[7] = system: PPARg:RXRa (NR concentration 180 nM, RXRa partner concentration 90 nM)
Procedure, shortened: as §1

[8] = system: PPARg:RXRa 270nM:90nM, anti-RXR (NR concentration 270 nM, RXRa partner concentration 90 nM)
Procedure, shortened: as §1

[9] = system: PPARg:RXRa 30nM:10nM, anti-RXR (NR concentration 30 nM, RXRa partner concentration 10 nM)
Procedure, shortened: as §1

[10] = system: PPARg:RXRa 90nM:30nM, anti-RXR (NR concentration 90 nM, RXRa partner concentration 30 nM)
Procedure, shortened: as §1

[11] = system: PPARg:RXRa DBDmut IVT, anti-RXR (DBD mutation: RXRa K156A/R161A, NR concentration 270 nM, RXRa partner concentration 90 nM)
Procedure, shortened: as §1

[12] = system: PPARg:RXRa IVT, anti-PPARg (NR concentration 270 nM, RXRa partner concentration 90 nM)
Procedure, shortened: as §1

[13] = system: PPARg DBDmut:RXRa IVT, anti-PPARg (DBD mutation: PPARg1 K132A/R137A, NR concentration 270 nM, RXRa partner concentration 90 nM)
Procedure, shortened: as §1

[14] = system: PPARg DBDmut IVT, anti-PPARg (DBD mutation: PPARg1 K132A/R137A, NR concentration 270 nM)
Procedure, shortened: as §1

[15] = system: PPARg homodimer (NR concentration 180 nM)
Procedure, shortened: as §1

[16] = system: PXR:RXRa (NR concentration 270 nM, RXRa partner concentration 90 nM)
Procedure, shortened: as §1

[17] = system: PXR homodimer (NR concentration 270 nM)
Procedure, shortened: as §1

[18] = system: RARa:RXR (NR concentration 270 nM, RXRa partner concentration 90 nM)
Procedure, shortened: as §1

[19] = system: RARa homodimer (NR concentration 270 nM)
Procedure, shortened: as §1

[20] = system: RARb:RXRa (NR concentration 270 nM, RXRa partner concentration 90 nM)
Procedure, shortened: as §1

Sequence	PBM binding z-score [1]	PBM binding z-score [2]	PBM binding z-score [3]	PBM binding z-score [4]	PBM binding z-score [5]	PBM binding z-score [6]	PBM binding z-score [7]	PBM binding z-score [8]	PBM binding z-score [9]	PBM binding z-score [10]	PBM binding z-score [11]	PBM binding z-score [12]	PBM binding z-score [13]	PBM binding z-score [14]	PBM binding z-score [15]	PBM binding z-score [16]	PBM binding z-score [17]	PBM binding z-score [18]	PBM binding z-score [19]	PBM binding z-score [20]
CTTAGCAGGCCAGGGTCACTCAAGCATTTCGCTT	2.22	1.69	-0.276	2.19	-0.331	3.33	0.864	1.93	-0.113	1.06	1.45	1.72	-0.582	-0.865	0.785	2.67	-0.227	3.2	-0.241	2.81
GATACAGGGTCAGCTCGAGGCCAGAGTATGGAAA	4.59	2.87	-0.199	2.4	-0.786	4.56	3.36	3.21	0.631	2.06	1.36	2.36	-0.23	-0.691	1.54	3.47	-0.0374	3.66	-0.0976	4.12
TCATATAGGAAAATGCTAGGTGAAAGTCCGATCT	1.09	0.845	0.237	0.489	-0.0669	0.728	0.487	2.3	4.01	3.28	2.71	0.68	0.369	0.466	0.42	0.59	0.397	0.636	1.22	0.176
TGAATGAGGTTATAAGATCATGGAACGTTGCAAA	1.6	1.52	-0.175	1.37	0.0257	3.04	1.65	2.41	1.02	1.78	1.37	2	1.44	0.209	-0.119	1.1	-0.359	1.96	-0.439	1.13
ATCTCTAGGTAAAGTTCAGTGATAGATCGATAGA	1.49	1.95	1.88	1.14	1.34	2.39	3.59	4.16	2.3	3.88	2.28	2.44	1.4	1.48	1.9	1.92	1.96	1.35	1.69	2.71
CCTAGTTGGTCAGGAGGTCACACCCCGGATATGA	3.53	3.05	2.07	3.15	0.855	3.98	2.86	3.57	1.05	3.09	1.1	3.66	0.426	0.108	3.14	4.1	1.16	4.24	2.03	3.71
CCTCGGAGGACAAAAGGAGGTCAGAGCTGCCAGA	1.18	2.12	1.26	1.34	-0.602	2.71	0.706	1.21	-0.33	0.651	0.965	1.96	-1.11	-2.13	1.84	2.15	0.144	2.45	0.515	2.39
CCAGACAGGTGAAAGGAAACTCAGTCTGGTACGC	-0.00156	-0.109	-0.46	-0.0929	-0.489	0.52	0.81	1	-0.0154	0.657	1.07	0.474	-0.232	-0.58	0.283	-0.274	-0.261	0.0734	-0.148	0.522
TCGAGTAGGTTACCAATGGGGCAATCAGCTTTCT	-0.178	1.28	-0.627	0.776	-1.22	1.27	0.44	1.02	1	1.13	3.39	2.82	0.0614	0.102	-0.476	0.111	-0.71	0.261	-0.846	0.959
CCAGACAGGTGGGAAGGTAACTCAGCCTCGATTA	-0.208	-0.246	0.289	0.0174	-0.794	0.0187	0.131	-0.544	-0.249	-0.529	-0.289	-0.383	-0.344	-0.717	0.689	-0.359	0.0826	-0.164	0.496	-0.0117
CGAACTAGGTCATAGACAGGACAGTGAATAGTAA	3.32	2.16	0.422	1.64	-0.534	4.33	7.56	6.26	3.94	5.68	7.81	8.39	2.54	1.39	1.46	1.43	0.213	2.07	0.165	3.55
ATCTCTAGGTAACCAAGCTCAGTGAATGCCGAAC	0.0567	-0.156	-0.0842	-0.416	0.643	0.0797	0.181	0.28	-0.0374	0.235	2.93	2.13	1.25	0.885	0.709	-0.105	0.251	0.193	0.798	0.0628
CTACCAAGGTGAACATGGTCGTTGATTACTATTC	0.63	0.673	-0.0625	1.05	-0.345	1.73	0.829	0.843	0.0499	0.359	2.77	2.62	0.872	-0.0867	0.593	0.435	-0.201	1.12	0.284	1.66
CCGATTGGGGCAGAAAGGTTACCATACCATCCGG	0.261	0.61	-0.352	1.09	-0.598	2.22	2.06	3.83	2.17	3.56	0.436	1.14	-1.01	-0.679	0.221	1.24	-0.318	1.66	-0.348	1.88
CGAACTAGGTCATCCAGGACACTGAATACATTGA	4.41	3.1	0.974	2.29	0.265	4.94	7.9	6.43	3.85	5.81	8.38	8.23	3.17	1.12	2.19	2.31	1.65	2.99	1.29	3.98
GCTTATAGGTAATACAAGGTGAAAGTCCGATTGT	0.773	2.61	0.251	0.934	-0.275	1.5	0.93	1.22	0.379	0.916	3.24	2.78	1	1.03	0.685	0.829	0.193	1.93	1.06	0.613
GCGACTGGGGCAATGCAGGTTACCATAAGGTTGG	0.0254	0.655	-0.566	0.504	-0.824	1.78	1.65	1.26	-0.113	0.69	4.37	4.53	-0.0887	-0.128	0.0203	0.548	-0.5	0.919	-0.465	0.959
CAAACTAGCTCACAGAGGTCAAAGTCCGTGCGTA	4.84	5.04	5.7	4.99	1.59	4.82	2.1	3.38	1.05	2.74	0.877	2.03	0.153	0.182	4.66	5.9	3.09	6.47	2.88	3.87
GCGACTGGGGCAAAGCAGATTACCATAAGGTTGG	-0.443	-0.606	-0.499	-0.352	-0.97	0.454	1.36	0.951	0.202	0.481	4.66	3.29	-0.663	-0.34	-0.207	-0.451	-0.273	-0.203	-0.607	0.381
ATATGTAGGTTAAGGGTCATTCTGGTTGGTTCGC	5.42	4.75	3.48	4.51	1.56	6.65	11.4	9.66	10.5	11.5	7.57	7.51	2.31	1.76	4.67	4.85	1.04	5.63	2.03	3.56
GCATATACGTAATACAAGGTGAAAGTCCGATTGT	0.409	0.28	0.383	0.441	0.0307	0.855	0.906	0.499	0.287	0.554	-0.0308	0.718	0.51	1.15	0.296	0.381	0.191	0.815	0.672	0.666
CCGACTGGGGCAGAATGGTTACCATACCATCCGG	-0.449	-0.782	-0.449	-0.838	-1.2	-0.355	0.778	-0.289	-0.329	-0.35	1.42	0.943	-0.354	-1.29	0.0556	-1.05	-0.973	-0.83	-0.164	0.0446
GTACCAAGGTGAATAGGTCGTTAATGAGTAGGCG	0.719	0.484	-0.0766	0.302	-0.312	2.18	1.38	1.71	0.588	1.07	1.75	2.66	0.399	0.346	1.46	0.664	0.393	1.44	0.00305	1.91
CCGACTGGGGCAAGGTTAACATAACGCACAGCCA	0.315	0.681	-0.0664	0.737	-0.786	2.59	4.38	4.92	2.68	4.38	3.28	3.69	0.246	-0.475	0.856	0.52	-0.244	0.896	0.086	1.74
CGTCCCAGGTCAGAGAGGTCAGTGAATGCCGAGT	4.31	4.12	2.6	3.58	0.209	3.75	2.21	2.76	0.0256	1.76	1.78	2.54	-0.171	-0.892	3.01	5.38	10.2	4.83	0.426	4.48
ATCCCAAGGTGATCGTGAGGTCGTTGATACTAAC	1.33	1.13	0.822	1.02	-0.338	1.16	0.11	0.0594	-0.299	-0.346	0.258	0.592	0.328	-0.0144	1.01	2.89	1.37	1.81	0.229	1.31
AGTCAAAGTTCAGGACGAGGTTACGTAAAGCACG	4.83	4.65	2.06	2.7	0.273	3.73	5.02	4.89	2.32	4.2	-0.0298	2.22	0.501	0.266	2.73	4.73	2.59	4.38	1.13	4.46
GGAACGAGGGCAAAGTTGAAAGCATCTGTCGACG	2.18	1.34	-0.458	1.26	-0.325	4.91	8.72	8.04	7.29	8.83	4.35	5.08	-0.45	-0.356	0.811	2.03	0.337	2.95	-0.362	2.7
